Screening results (PubChem BioAssay)
RORgamma inh: inhibitors of mouse ROR gamma transcriptional activity; 310,000 tested, 5.4% active; Potency, µM (titrated, usually from 53.6 µM), inactives show at the highest dose activity change, negative = inhibition, most hits filed as inhibitors; P51450; Drosophila S2 Gal4-RORgamma UAS-luciferase reporter, 20 h; also: nearly all actives have a fitted effect of over 60% in size
Target sequence (P51450 whole entry, looked up, the tested form may be a part): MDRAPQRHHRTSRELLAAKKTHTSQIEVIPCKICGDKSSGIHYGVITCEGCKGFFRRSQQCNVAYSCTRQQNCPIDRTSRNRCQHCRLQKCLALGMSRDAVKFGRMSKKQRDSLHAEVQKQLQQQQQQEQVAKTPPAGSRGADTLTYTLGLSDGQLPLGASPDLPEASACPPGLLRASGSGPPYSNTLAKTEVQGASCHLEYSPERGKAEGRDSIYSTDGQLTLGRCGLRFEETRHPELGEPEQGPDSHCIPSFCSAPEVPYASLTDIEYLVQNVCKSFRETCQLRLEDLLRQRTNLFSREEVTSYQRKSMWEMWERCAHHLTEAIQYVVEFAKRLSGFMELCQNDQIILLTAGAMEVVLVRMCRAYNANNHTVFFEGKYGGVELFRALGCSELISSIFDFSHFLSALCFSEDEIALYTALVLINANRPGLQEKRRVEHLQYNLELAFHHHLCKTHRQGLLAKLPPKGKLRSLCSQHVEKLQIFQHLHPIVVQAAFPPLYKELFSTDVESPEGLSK
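Luciferase reporter read in Schneider cells carrying Gal4-RORγ (mouse) and UAS-Photinus luciferase; cells given compound 1 h before 700 uM copper sulfate induction, then incubated 20 h at ambient temperature.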
KinaseGlo FLuc: Kinase-Glo luciferase inhibition (counter-screen); Kinase-Glo luciferase, ATP luminescence, 8 min; Potency, µM (titrated, usually from 38.3 µM), inactives show at the highest dose activity change, negative = inhibition, actives largely listed as inhibitors; 200,000 tested, 0.28% active; AID 1379; also: nearly all actives have a fitted effect of over 60% in size
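Recombinant Kinase-Glo luciferase, 10 uM ATP (linear range), luciferin; imidazole pH 7.2 / KCl / MgCl2 / Tween / BSA buffer; 8 min RT; luminescence.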
VP16 counter: inhibits Gal4-VP16 luciferase reporter, ROR gamma counter-screen; Potency, µM (doses to about 53.6 µM), without a hit: top-dose activity, negative = inhibition, usual class: inhibitors; Drosophila S2 Gal4-VP16 UAS-luciferase, luminescence, 20 h; 310,000 tested, 3.5% active;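 also: Gal4-VP16 expression switched on by copper sulfate through the metallothionein promoter; nearly all actives have a fitted effect of over 50% in size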
* hit, by the source's call; u = inconclusive; x = not tested or not shown; ! = a repeat was not active; [ ] = remark or other dose. An excerpt weighted towards active compounds, which were near 6.2% of everything screened. Calls follow the shape of the dose curve; as a rule, active = well fitted curve in the direction sought with a large enough effect; inconclusive = small, poorly fitted or top-dose-only effect, or another doubt; inactive = no such curve, though single readings can be large; an effect the other way counts as inactive or inconclusive. % is scaled to controls: 0 for no effect and ±100 for the full control effect; potency is read from the fitted curve at half-maximal effect.

SMILES	RORgamma inh	KinaseGlo FLuc	VP16 counter
O=C(NC1CCCCCC1)c1c2c(nc3ccccc13)CCN(Cc1ccccc1)C2	23%	-1%	-2%
O=C(O)C(O)C(O)(Cc1ccc(O)cc1)C(=O)O (configuration not stated)	-6%	-2%	u
S=c1[nH]nc(-c2ccncc2)n1/N=C/c1cn(-c2ccccc2)nc1-c1ccccc1	-10%	x	1%
CCOC(=O)C1=C(C)N(CCCC(=O)O)C(=O)NC1c1ccc(Cl)cc1Cl (configuration not stated)	-8%	x	5%
Cc1ccccc1C(=O)NC(=S)Nc1ccccc1C(=O)O	21%	3%	24%
NC(=O)c1ccc(NC(=S)NCc2ccco2)cc1	11%	4%	9%
COc1cc(C2NC(=O)c3ccccc3O2)cc(OC)c1OC (configuration not stated)	-21%	1%	1%
COc1ccc(-n2c(SCCNCCO)nc3sc4c(c3c2=O)CCCC4)cc1	1%	x	-4%
CCOc1cc(OCC)nc(S(C)(=O)=O)n1	-38%	-1%	-3%
Nn1c(-c2ccco2)n[nH]c1=S	3%	-3%	5%
Cc1cccc(NS(=O)(=O)c2ccc(-n3cccn3)cc2)c1C	13%	x	2%
Nc1cccc2cc(S(=O)(=O)Nc3ccc(C(=O)O)cc3)ccc12	x	-3%[7.66 µM]	x
COc1cccc(OC)c1-c1nn(-c2ncc(C(F)(F)F)cc2Cl)c(=O)o1	5%	x	3%
COc1cc(C(=O)NC(=S)Nc2ccc([N+](=O)[O-])cc2)cc(OC)c1OC	-11%	2%	-16%
Nc1nc2sc3c(c2cc1C(=O)N1CCOCC1)CCCC3	u	-3%	13%
Cc1ccc(C(=O)NC(=S)Nc2ccccc2N2CCOCC2)cc1C	4.5µM*	x	7.9µM*
O=C1CCCC=C1[C@@H](O)COCc1ccccc1	5%[10 µM]	x	-5%[10 µM]
CCCCc1ccc(NC(=S)N2CCN(c3ccccn3)CC2)cc1	16µM*	x	u
S=c1[nH]nc(COc2ccccc2)n1/N=C/c1ccco1	7.9µM*	1%	-3%
CCn1c(-c2csc3c2CCC(C)C3)n[nH]c1=S (configuration not stated)	2µM*	-3%	2.8µM*
C=C1c2cccc(OC)c2O[C@H](C(=O)OCC)[C@@H]1CCC(C)C	36%	2%[39.9 µM]	4%
COc1ccc(NC(=O)CCC(=O)N2CCOCC2)c([N+](=O)[O-])c1	-15%	x	-13%
O=C(NC1CC2CCCC(C1)N2Cc1ccccc1)c1ccc([N+](=O)[O-])cc1 (configuration not stated)	24%	x	3%
COc1ccc(/C=N/NC(N)=S)cc1OC(=O)c1ccccc1	13µM*	-3%	u
Cc1scc(C(=O)N/N=C/c2ccc([N+](=O)[O-])o2)c1C	4µM*	x	7.1µM*
SMILES	RORgamma inh	KinaseGlo FLuc	VP16 counter
O=C(C1CC1)N1N=C(c2ccccc2)CC1(O)C(F)(F)F (configuration not stated)	-13%	x	-17%
CN(/N=C/c1ccc(O)cc1O)c1ncc(C(F)(F)F)cc1Cl	7.9µM*	x	-11%
CC(=O)c1cccc(NS(=O)(=O)c2ccc(-c3cnc(C4CC4)o3)cc2)c1	-30%	x	8.9µM*
CC(=O)N1c2ccc([N+](=O)[O-])cc2NC(=O)CC1C (configuration not stated)	-2%	0%	u
Cc1sc2nc(C(C)C)nc(SCC(=O)N3c4ccccc4CC3C)c2c1C (configuration not stated)	8.9µM*	2%	18µM*
CC1=CC2=NC(=O)/C(=C\c3cccn3CCOc3cc(C)ccc3C)C(=N)N2O1	u	-2%	u
CCOc1ccccc1NC(=O)c1cnccn1	u	x	23%
COc1cc(/C=C/c2cc(C(=O)O)c3ccccc3n2)cc(OC)c1O	-39%	-3%	u
COc1ccc(C(=O)NC(=S)Nc2cc(C)ccn2)cc1[N+](=O)[O-]	u	-1%	1µM*
COc1cccc(N2CCN(c3nc(-c4ccccc4C)cc(=O)[nH]3)CC2)c1	38%	x	-5%
O=C(CSC1=NCCS1)NC(NC(=O)CSC1=NCCS1)c1ccccc1	u	-1%	8%
CC[C@@]1(O)C(=O)COc2c1cc1n(c2=O)Cc2c-1nc1cccc(C(C)C)c1c2[Si](C)(C)C	-43%	-3%	u
CCOc1ccc(NC(=S)NCc2nc3ccccc3[nH]2)cc1	u	0%	11%
CCn1c(CN(C)c2ccccc2)nc2ccccc21	10µM*	x	22µM*
CC(C)(C)OC(=O)NCCCC[C@H](NC(=O)c1nc[nH]c1C(=O)NCC(=O)OCc1ccccc1)C(=O)OC(C)(C)C	28µM*	x	u
CCOC(=O)c1nn(-c2ccc(Cl)cc2)c2nnc(Cc3ccc(C)cc3)c(=O)n12	-12%	-6%	22µM*
Cc1ccc(/C=C/C(=O)NC(=S)Nc2ccc(S(=O)(=O)Nc3cc(C)on3)cc2)cc1	u	x	-9%
O=C(CN1C(=O)c2ccccc2S1(=O)=O)c1ccc2c(c1)OCCCO2	0.28µM*	x	0.71µM*
Cc1noc(C)c1C(=O)N1CCC[C@@]2(CCN(C(=O)Nc3cccc(C#N)c3)C2)C1	27%	-4%	-1%
Cc1ccc(S(=O)(=O)NCc2ccccc2)cc1C(=O)NC1CCC(C)CC1 (configuration not stated)	44%	x	9%
COCCNC(=S)NCCc1ccc(Cl)cc1Cl	6.3µM*	8%	-26%
CCOC(=O)c1nn(-c2ccc(Cl)cc2)c2nc(Nc3ccccc3)cc(=O)n12	8%	-2%	0%
COc1cc2c3nnc(-c4ccccc4)c-3cn(Cc3ccccc3F)c2cc1OC	8.9µM*	-4%	u
CC(C)(C)c1ccc(-c2noc(CCC(N)=O)n2)cc1	u	0%	-17%
Cc1cnc(C(=O)Nc2nnc(C(C)C)s2)cn1	u	-2%	6%[0.365 µM]
SMILES	RORgamma inh	KinaseGlo FLuc	VP16 counter
COc1ccc(-c2ccc(=O)n(CC(=O)Nc3ccc4c(c3)OCCO4)n2)cc1	11µM*	-1%	u
Cc1cccc(NC(=O)C2CCCN2C(=O)NC2CCCCC2)c1 (configuration not stated)	-2%	-2%	6%
Cn1c(N)c(C(=O)COC(=O)CSc2cccc3cccc(Cl)c23)c(=O)n(C)c1=O	1%	2%	-7%
C=CCNC(=S)Nc1ccc2nc(C)oc2c1	-16%	-1%	-12%
COc1cc2c(cc1OC)[C@@H]1CC(=O)[C@@H](CC(C)C)CN1CC2	-2%	-3%	-7%
Cc1nc2ccccn2c1C(=O)N/N=C/c1ccc([N+](=O)[O-])o1	14µM*	-1%	u
O=C1Nc2cc(C(=O)NCC3CCCO3)ccc2S/C1=C/c1ccccc1F (configuration not stated)	-7%	x	8%
Cc1nc2ccccc2n1CC(=O)NCCN1CCOCC1	-9%	1%	3%
Cc1nn(Cc2ccc(Cl)cc2)c(C)c1NC(=O)CSc1n[nH]c(C)c1[N+](=O)[O-]	14%	0%	6%
